Test results from PubChem BioAssay AID1159580 (chemical genetic matrix, 2015).
“And” between values parts separate entries of the source, which are not always exact repeats. Equal entries are not always repeated. Out of some 5,500 compounds screened, about 2,000 (36%) were called active. Not shown: some 18% with an inconclusive outcome. Rule as the data show it: active = normalized growth mostly below about 0.91 (no sharp cut-off); inconclusive = no clear call, values can overlap the other calls; inactive = mostly above about 0.92. Some of the results follow.

Assay: chemical genetic growth profiling, strain panel (AID 1159580);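 also: tested at 20 µM; growth read once vehicle control cultures reached saturation at 30 °C; 1 = growth at the plate median or of vehicle wells; lower values mean less growth of the strain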
Settings: growth OD

Measured: normalized growth

O=C1NC(O)=NC1(c1ccccc1)c1ccccc1
inactive: S. cerevisiae deletion strains, locus YJR075W, strain HOC1, stronger effect = lower value 1.01 | S. cerevisiae deletion strains, locus YKL009W, strain mrt4, stronger effect = lower value 1.01 | S. cerevisiae deletion strains, locus YKL068W, stronger effect = lower value 1.02 | S. cerevisiae deletion strains, locus YKL085W, strain MDH1 (second series), stronger effect = lower value 1 | S. cerevisiae deletion strains, locus YKL085W, strain MDH1, stronger effect = lower value 1 | S. cerevisiae deletion strains, locus YKL160W, strain elf1, stronger effect = lower value 1.03 | S. cerevisiae deletion strains, locus YKL190W, strain CNB1, stronger effect = lower value 1.01 | S. cerevisiae deletion strains, locus YKR001C, strain vps1, stronger effect = lower value 1.01 | S. cerevisiae deletion strains, locus YKR026C, strain gcn3, stronger effect = lower value 1.02 | S. cerevisiae deletion strains, locus YKR091W, strain srl3, stronger effect = lower value 1.02 | S. cerevisiae deletion strains, locus YLL001W, strain dnm1, stronger effect = lower value 1.02 | S. cerevisiae deletion strains, locus YLL026W, stronger effect = lower value 1.01 | S. cerevisiae deletion strains, locus YLL041C, strain sdh2, stronger effect = lower value 1.01 | S. cerevisiae deletion strains, locus YLR027C, strain aat2, stronger effect = lower value 1.02 | S. cerevisiae deletion strains, locus YLR039C, strain RIC1, stronger effect = lower value 0.995 | S. cerevisiae deletion strains, locus YLR058C, strain SHM2, stronger effect = lower value 1.01 | S. cerevisiae deletion strains, locus YLR102C, strain apc9, stronger effect = lower value 1.02 | S. cerevisiae deletion strains, locus YLR113W, strain HOG1, stronger effect = lower value 1.01 | S. cerevisiae deletion strains, locus YLR221C, strain rsa3, stronger effect = lower value 1.03 | S. cerevisiae deletion strains, locus YLR258W, strain gsy2, stronger effect = lower value 1.03 | S. cerevisiae deletion strains, locus YLR262C, strain YPT6 (second series), stronger effect = lower value 1.05 | S. cerevisiae deletion strains, locus YLR262C, strain YPT6, stronger effect = lower value 1.03 | S. cerevisiae deletion strains, locus YLR268W, strain sec22, stronger effect = lower value 1.05 | S. cerevisiae deletion strains, locus YLR320W, strain mms22, stronger effect = lower value 1.03 | S. cerevisiae deletion strains, locus YLR330W, strain CHS5, stronger effect = lower value 1.01 | S. cerevisiae deletion strains, locus YLR342W, strain FKS1 (second series), stronger effect = lower value 0.985 | S. cerevisiae deletion strains, locus YLR342W, strain FKS1, stronger effect = lower value 1.02 | S. cerevisiae deletion strains, locus YLR357W, strain rsc2, stronger effect = lower value 1.01 | S. cerevisiae deletion strains, locus YLR370C, strain arc18, stronger effect = lower value 1.01 | S. cerevisiae deletion strains, locus YLR371W, strain rom2, stronger effect = lower value 1.02 | S. cerevisiae deletion strains, locus YLR384C, strain iki3, stronger effect = lower value 1.01 | S. cerevisiae deletion strains, locus YLR418C, strain cdc73, stronger effect = lower value 1 | S. cerevisiae deletion strains, locus YML016C, strain PPZ1, stronger effect = lower value 1.01 | S. cerevisiae deletion strains, locus YML032C, strain rad52, stronger effect = lower value 1.03 | S. cerevisiae deletion strains, locus YML120C, strain ndi1, stronger effect = lower value 1.02 | S. cerevisiae deletion strains, locus YML124C, strain tub3, stronger effect = lower value 1.01 | S. cerevisiae deletion strains, locus YMR058W, strain fet3, stronger effect = lower value 1.01 | S. cerevisiae deletion strains, locus YMR078C, strain ctf18, stronger effect = lower value 1.02 | S. cerevisiae deletion strains, locus YMR125W, strain sto1, stronger effect = lower value 1.02 | S. cerevisiae deletion strains, locus YMR129W, stronger effect = lower value 1.02 | S. cerevisiae deletion strains, locus YMR205C, strain PFK2, stronger effect = lower value 1.04 | S. cerevisiae deletion strains, locus YMR223W, strain ubp8, stronger effect = lower value 0.991 | S. cerevisiae deletion strains, locus YMR231W, strain pep5, stronger effect = lower value 1.02 | S. cerevisiae deletion strains, locus YMR263W, strain SAP30, stronger effect = lower value 1.01 | S. cerevisiae deletion strains, locus YMR307W, strain GAS1, stronger effect = lower value 0.906 | S. cerevisiae deletion strains, locus YNL067W, strain RPL9B, stronger effect = lower value 1.01 | S. cerevisiae deletion strains, locus YNL071W, strain lat1, stronger effect = lower value 1.02 | S. cerevisiae deletion strains, locus YNL128W, strain TEP1, stronger effect = lower value 1.01 | S. cerevisiae deletion strains, locus YNL153C, strain GIM3, stronger effect = lower value 1.01 and 0.985 | S. cerevisiae deletion strains, locus YNL175C, strain NOP13, stronger effect = lower value 0.974 | S. cerevisiae deletion strains, locus YNL183C, strain NPR1, stronger effect = lower value 0.954 | S. cerevisiae deletion strains, locus YNL197C, strain WHI3, stronger effect = lower value 0.983 | S. cerevisiae deletion strains, locus YNL209W, strain ssb2, stronger effect = lower value 1.02 | S. cerevisiae deletion strains, locus YNL224C, strain SQS1, stronger effect = lower value 0.984 | S. cerevisiae deletion strains, locus YNL233W, strain BNI4, stronger effect = lower value 1.01 | S. cerevisiae deletion strains, locus YNL248C, strain rpa49, stronger effect = lower value 1.01 | S. cerevisiae deletion strains, locus YNL250W, strain rad50, stronger effect = lower value 1.02 | S. cerevisiae deletion strains, locus YNL271C, strain bni1, stronger effect = lower value 1.02 | S. cerevisiae deletion strains, locus YNL298W, strain CLA4, stronger effect = lower value 1.01 | S. cerevisiae deletion strains, locus YNL307C, strain MCK1, stronger effect = lower value 1.02 | S. cerevisiae deletion strains, locus YNL322C, strain KRE1 (second series), stronger effect = lower value 1.01 | S. cerevisiae deletion strains, locus YNL322C, strain KRE1, stronger effect = lower value 1.01 and 0.973 | S. cerevisiae deletion strains, locus YNR049C, strain mso1, stronger effect = lower value 1.01 | S. cerevisiae deletion strains, locus YNR052C, strain pop2, stronger effect = lower value 1.01 | S. cerevisiae deletion strains, locus YOL006C, strain TOP1, stronger effect = lower value 1.01 | S. cerevisiae deletion strains, locus YOL012C, strain htz1 1.06 | S. cerevisiae deletion strains, locus YOL147C, strain pex11, stronger effect = lower value 1.01 | S. cerevisiae deletion strains, locus YOR001W, strain rrp6, stronger effect = lower value 1 | S. cerevisiae deletion strains, locus YOR061W, strain CKA2, stronger effect = lower value 1 | S. cerevisiae deletion strains, locus YOR069W, strain VPS5, stronger effect = lower value 1.01 | S. cerevisiae deletion strains, locus YOR070C, strain gyp1, stronger effect = lower value 1.01 | S. cerevisiae deletion strains, locus YOR080W, strain dia2, stronger effect = lower value 1.01 | S. cerevisiae deletion strains, locus YOR083W, strain WHI5 (second series), stronger effect = lower value 0.98 | S. cerevisiae deletion strains, locus YOR083W, strain WHI5, stronger effect = lower value 1.03 | S. cerevisiae deletion strains, locus YOR106W, strain vam3, stronger effect = lower value 1.02 | S. cerevisiae deletion strains, locus YOR136W, strain idh2, stronger effect = lower value 1.01 | S. cerevisiae deletion strains, locus YOR144C, strain elg1, stronger effect = lower value 1.01 | S. cerevisiae deletion strains, locus YOR184W, strain ser1, stronger effect = lower value 1.02 | S. cerevisiae deletion strains, locus YOR231W, strain MKK1, stronger effect = lower value 0.985 | S. cerevisiae deletion strains, locus YOR265W, strain rbl2, stronger effect = lower value 1.01 | S. cerevisiae deletion strains, locus YOR270C, strain vph1, stronger effect = lower value 1.03 | S. cerevisiae deletion strains, locus YOR290C, strain snf2, stronger effect = lower value 1.03 | S. cerevisiae deletion strains, locus YOR316C, strain cot1, stronger effect = lower value 1.02 | S. cerevisiae deletion strains, locus YPL051W, strain arl3, stronger effect = lower value 1 | S. cerevisiae deletion strains, locus YPL055C, strain LGE1, stronger effect = lower value 1.01 and 0.95 | S. cerevisiae deletion strains, locus YPL078C, strain atp4, stronger effect = lower value 1.01 | S. cerevisiae deletion strains, locus YPL106C, strain sse1, stronger effect = lower value 1.03 | S. cerevisiae deletion strains, locus YPL240C, strain hsp82, stronger effect = lower value 1.02 | S. cerevisiae deletion strains, locus YPL241C, strain CIN2, stronger effect = lower value 1 | S. cerevisiae deletion strains, locus YPL256C, strain CLN2, stronger effect = lower value 0.982 | S. cerevisiae deletion strains, locus YPR119W, strain clb2, stronger effect = lower value 1.02 | S. cerevisiae deletion strains, locus YPR141C, strain kar3, stronger effect = lower value 1.01 | S. cerevisiae deletion strains, locus YPR163C, strain tif3, stronger effect = lower value 1.02 | S. cerevisiae deletion strains, locus YPR167C, strain met16, stronger effect = lower value 1.02 | S. cerevisiae deletion strains, strain wtn01, stronger effect = lower value 1.03 | S. cerevisiae strains, strain wild type, stronger effect = lower value 1.01
